Results filed as inconclusive are left out. Where a call stands in place of a potency, no number is given. The source made the active and inactive calls. The call rests on the fitted dose curve; in most records, active means well fitted cell-killing curve with a large enough effect; inconclusive means small, poorly fitted or top-dose-only effect, or effect the other way; inactive means no such curve, though single readings can be large or run the other way.
assay: Quantitative High-Throughput drug screen in 47 multiple myeloma cell lines against the NCATS MIPE library collection: XG6_PLB cell viability assay (AID 1919865); settings: XG6 myeloma viability, CellTiter-Glo ATP luminescence, 48 h; series mostly up to 45.8 µM; further: nearly all actives have a fitted effect of over 40% in size
How it was run: (§1)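 Readout: median RLU from CellTiter-Glo after 5 min at room temperature. Preceding step was 48 h drug treatment of 500 cells/well at 37 °C, 5% CO2, with DMSO-only and media-only control wells.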
Potency means the concentration at half of the fitted maximal effect.

| Structure (SMILES) | Potency |
| --- | --- |
| CC(C)(C#N)c1cc(Cn2cncn2)cc(C(C)(C)C#N)c1 | inactive |
| COc1ccc2c(c1)c(CC(=O)OCC(=O)O)c(C)n2C(=O)c1ccc(Cl)cc1 | inactive |
| C[C@@H](NCCCc1cccc(C(F)(F)F)c1)c1cccc2ccccc12 | inactive |
| C[C@]12C=CC(=O)C=C1CC[C@@H]1[C@@H]2C(=O)C[C@@]2(C)[C@H]1CC[C@]2(O)C(=O)CO | inactive |
| Cc1ncc([N+](=O)[O-])n1CCO | inactive |
| COc1ncnc(NS(=O)(=O)c2ccc(N)cc2)c1OC | inactive |
| O=P(O)(O)C(O)(Cc1cccnc1)P(=O)(O)O | inactive |
| COc1ccccc1OCC(O)COC(N)=O (stereo not given) | inactive |
| O=C(O)c1cc(=O)[nH]c(=O)[nH]1 | inactive |
| Cc1onc(-c2ccccc2Cl)c1C(=O)N[C@@H]1C(=O)N2[C@@H]1SC(C)(C)[C@@H]2C(=O)O | inactive |
| Cc1noc(NS(=O)(=O)c2ccc(N)cc2)c1C | inactive |
| NC1(c2ccc(-c3nc4ccn5c(=O)[nH]nc5c4cc3-c3ccccc3)cc2)CCC1 | 20.9 µM (active) |
| CCCN[C@H]1CCc2nc(N)sc2C1 | inactive |
| CC1CC2C3CCC4=CC(=O)C=C[C@]4(C)[C@@]3(F)[C@@H](O)C[C@]2(C)[C@@]1(O)C(=O)CO (stereo not given in full) | inactive |
| O=C(O)c1cn(C2CC2)c2cc(N3CCNCC3)c(F)cc2c1=O | inactive |
| COCCCOc1cc(C[C@@H](C[C@H](N)[C@@H](O)C[C@H](C(=O)NCC(C)(C)C(N)=O)C(C)C)C(C)C)ccc1OC | inactive |
| CCn1cc(C(=O)O)c(=O)c2cc(F)c(N3CCNCC3)cc21 | inactive |
| CCOc1cc(N)c(Cl)cc1C(=O)NCC1CN(Cc2ccc(F)cc2)CCO1 (stereo not given) | inactive |
| Cc1ccnc2c1NC(=O)c1cccnc1N2C1CC1 | 23.5 µM (active) |
| Cn1c(=O)c2c(ncn2CC(O)CO)n(C)c1=O (stereo not given) | inactive |
| Cc1cccc(N(C)C(=S)Oc2ccc3ccccc3c2)c1 | inactive |
| CCOC(=O)c1ccc(OC(=O)CCCCCN=C(N)N)cc1 | inactive |
| COc1c(N2CCNC(C)C2)c(F)cc2c(=O)c(C(=O)O)cn(C3CC3)c12 (stereo not given) | inactive |

assay: Quantitative High-Throughput drug screen in 47 multiple myeloma cell lines against the NCATS MIPE library collection: XG1_PLB cell viability assay (AID 1919866); settings: CellTiter-Glo ATP, 48 h; series mostly up to 45.8 µM; further: nearly all actives have a fitted effect of over 35% in size
How it was run: as §1

| Structure (SMILES) | Potency |
| --- | --- |
| CC(C)(C#N)c1cc(Cn2cncn2)cc(C(C)(C)C#N)c1 | inactive |
| COc1ccc2c(c1)c(CC(=O)OCC(=O)O)c(C)n2C(=O)c1ccc(Cl)cc1 | inactive |
| COc1ccc(-c2ccc3cc(C(=O)O)ccc3c2)cc1C12CC3CC(CC(C3)C1)C2 | inactive |
| COc1ncnc(NS(=O)(=O)c2ccc(N)cc2)c1OC | inactive |
| COc1ccccc1OCC(O)COC(N)=O (stereo not given) | inactive |
| O=C(O)c1cc(=O)[nH]c(=O)[nH]1 | inactive |
| Cc1noc(NS(=O)(=O)c2ccc(N)cc2)c1C | inactive |
| CCn1cc(C(=O)O)c(=O)c2cc(F)c(N3CCN(C)CC3)cc21 | inactive |
| NC1(c2ccc(-c3nc4ccn5c(=O)[nH]nc5c4cc3-c3ccccc3)cc2)CCC1 | 20.9 µM (active) |
| Nc1nc(N)nc(-c2cc(Cl)ccc2Cl)n1 | inactive |
| O=C(O)c1cn(C2CC2)c2cc(N3CCNCC3)c(F)cc2c1=O | inactive |
| COCCCOc1cc(C[C@@H](C[C@H](N)[C@@H](O)C[C@H](C(=O)NCC(C)(C)C(N)=O)C(C)C)C(C)C)ccc1OC | inactive |
| CCn1cc(C(=O)O)c(=O)c2cc(F)c(N3CCNCC3)cc21 | inactive |
| CCOc1cc(N)c(Cl)cc1C(=O)NCC1CN(Cc2ccc(F)cc2)CCO1 (stereo not given) | inactive |
| CCOC(=O)c1ccc(OC(=O)CCCCCN=C(N)N)cc1 | inactive |
| CCN(C)C(=O)Oc1cccc([C@H](C)N(C)C)c1 | inactive |

assay: Quantitative High-Throughput drug screen in 47 multiple myeloma cell lines against the NCATS MIPE library collection: VP6_DJ cell viability assay (AID 1919867); settings: ATP luminescence, 48 h; series mostly up to 45.8 µM; further: nearly all actives have a fitted effect of over 40% in size
How it was run: as §1

| Structure (SMILES) | Potency |
| --- | --- |
| COc1ncnc(NS(=O)(=O)c2ccc(N)cc2)c1OC | inactive |
| O=C(O)c1cc(=O)[nH]c(=O)[nH]1 | inactive |
| CC(C)Cn1cnc2c(N)nc3ccccc3c21 | inactive |
| CCCN[C@H]1CCc2nc(N)sc2C1 | 18.7 µM (active) |
| CC1CC2C3CCC4=CC(=O)C=C[C@]4(C)[C@@]3(F)[C@@H](O)C[C@]2(C)[C@@]1(O)C(=O)CO (stereo not given in full) | 0.209 µM (active) |
| COc1cnc(NS(=O)(=O)c2ccc(N)cc2)nc1 | 20.9 µM (active) |
| Cc1ccnc2c1NC(=O)c1cccnc1N2C1CC1 | 26.4 µM (active) |
| CC(C)(Sc1cc(C(C)(C)C)c(O)c(C(C)(C)C)c1)Sc1cc(C(C)(C)C)c(O)c(C(C)(C)C)c1 | 18.7 µM (active) |
| CCOC(=O)c1ccc(OC(=O)CCCCCN=C(N)N)cc1 | inactive |

assay: Quantitative High-Throughput drug screen in 47 multiple myeloma cell lines against the NCATS MIPE library collection: UTMC2_PLB cell viability assay (AID 1919868); settings: CellTiter-Glo ATP luminescence, 48 h; series mostly up to 45.8 µM; further: nearly all actives have a fitted effect of over 55% in size
How it was run: as §1

| Structure (SMILES) | Potency |
| --- | --- |
| COc1ncnc(NS(=O)(=O)c2ccc(N)cc2)c1OC | inactive |
| O=P(O)(O)C(O)(Cc1cccnc1)P(=O)(O)O | inactive |
| COc1ccccc1OCC(O)COC(N)=O (stereo not given) | inactive |
| COc1cc2ncnc(Nc3cccc(Cl)c3)c2cc1OC | inactive |
| CCn1cc(C(=O)O)c(=O)c2cc(F)c(N3CCN(C)CC3)cc21 | inactive |
| NC1(c2ccc(-c3nc4ccn5c(=O)[nH]nc5c4cc3-c3ccccc3)cc2)CCC1 | 1.18 µM (active) |
| CN1CCN(c2c(F)cc3c(=O)c(C(=O)O)cn4c3c2OCN4C)CC1 | inactive |
| COc1cccc(N(C)C(=S)Oc2ccc3c(c2)CCCC3)n1 | inactive |
| CCn1cc(C(=O)O)c(=O)c2cc(F)c(N3CCNCC3)cc21 | inactive |
| CCOc1cc(N)c(Cl)cc1C(=O)NCC1CN(Cc2ccc(F)cc2)CCO1 (stereo not given) | inactive |
| Cc1cccc(N(C)C(=S)Oc2ccc3ccccc3c2)c1 | inactive |
| CC(C)(Sc1cc(C(C)(C)C)c(O)c(C(C)(C)C)c1)Sc1cc(C(C)(C)C)c(O)c(C(C)(C)C)c1 | 5.9 µM (active) |
